Source: ChEMBL document CHEMBL4513216, “Probing the Open Global Health Chemical Diversity Library for Multistage-Active Starting Points for Next-Generation Antimalarials” (ACS Infect Dis, 2020)
Screen size: about 69,000 compounds; about 8,600 (12%) showed an effect of 50% or more. The entries come from a sample that favours strong results as a whole.

What follows are compounds tested on Plasmodium berghei (assay: Screen against P. berghei liver stage (PbLuc), transformed with Luciferase, at 10uM). Conditions: tested at 10 uM.
Format: functional, HepG2

Which INHIBITION does the source give for CCOc1ccc2[nH]c(=O)c(CN3CCC(n4cnnc4)CC3)cc2c1 here?
The INHIBITION was 43.4%.

With CNC(=O)COC1COC2(CCN(Cc3cccnc3)CC2)C1 (stereo not given) as the compound, how does the INHIBITION read?
The INHIBITION was 67.3%.

Cc1cnn(C2CCCN(C(=O)c3cccc4c3OCO4)C2)c1 (stereo not given) was tested. Which INHIBITION did it give?
The INHIBITION was 56.6%.

CS(=O)(=O)N[C@@H]1CCO[C@]2(CCN(C(=O)c3cscn3)C2)C1 was tested. Which INHIBITION did it give?
The INHIBITION was 35.7%.

How did the INHIBITION turn out when Cc1csc(C(Cc2ccsc2)NC(=O)CN(C)Cc2ccccn2)n1 (stereo not given) was run?
The INHIBITION was 28.3%.

Which INHIBITION does the source give for Cc1cnn(CCNCc2csc(-c3ccccc3)n2)c1 here?
The INHIBITION was 34.75%.

Which INHIBITION does the source give for CC(NC(=O)NCCCO)c1ccc2c(c1)NC(=O)CO2 (stereo not given) here?
The INHIBITION was -11.4%.

With CC(NCC1(N(C)C)CCOCC1)c1ccc(SC(F)F)cc1 (stereo not given) as the compound, how does the INHIBITION read?
The INHIBITION was 40.5%.

With CN1CCCC1CNC(=O)CCCOc1cccc(Br)c1 (stereo not given) as the compound, how does the INHIBITION read?
The INHIBITION was 9.383%.

How did the INHIBITION turn out when Cc1nn(C)c2nc(N3CCCC3c3nccs3)sc12 (stereo not given) was run?
The INHIBITION was 49.9%.

With CNC(=O)NC(=O)CCN1CCCC1c1nc(C2CCCCC2)co1 (stereo not given) as the compound, how does the INHIBITION read?
Its INHIBITION is -11.3%.

With Cc1ccc(C(C)C(=O)N2CCCN(Cc3cscn3)CC2)cc1 (stereo not given) as the compound, how does the INHIBITION read?
Its INHIBITION is 15.2%.

How did the INHIBITION turn out when CCOCCNC(=O)C(CCSC)NC(=O)c1ccc2ccccc2n1 (stereo not given) was run?
The INHIBITION was 60.8%.

With CN1CC2(CCN(Cc3cc(Cl)ccc3OCC(=O)O)CC2)OC1=O as the compound, how does the INHIBITION read?
The INHIBITION was 33.3%.

For O=C(NCc1ccc(CN2CCCC2)cc1)NCc1ccon1, which INHIBITION is on record?
Its INHIBITION is 20.4%.

For Cc1ccc(OCCCC(=O)Nc2nonc2C)cc1C, which INHIBITION is on record?
The INHIBITION was 86.1%.

With c1cncc(O[C@H]2COCCN(CC3CC3)C2)c1 as the compound, how does the INHIBITION read?
The INHIBITION was 12.4%.

How did the INHIBITION turn out when OCCn1cc(CN2CCN(CCOc3ccc(F)cc3)CC2)cn1 was run?
The INHIBITION was 39.5%.

With NC(=O)NC(=O)CN1CCN(c2nccs2)CC1 as the compound, how does the INHIBITION read?
The INHIBITION was 24%.

Which INHIBITION does the source give for CCNC(=O)N(C)C(c1ccccc1)c1ccccn1 (stereo not given) here?
The INHIBITION was -16%.

How did the INHIBITION turn out when Cn1cc(C2CCCN2Cc2csc(C3CCCC3)n2)cn1 (stereo not given) was run?
Its INHIBITION is 42%.

Which INHIBITION does the source give for Cn1nccc1CN1CCOC(c2cccc(Nc3ccccn3)n2)C1 (stereo not given) here?
Its INHIBITION is 78.6%.

How did the INHIBITION turn out when CC(C)Oc1cccc(F)c1C(C(=O)O)N1CCCN(C)CC1 (stereo not given) was run?
The INHIBITION was 28.2%.

Which INHIBITION does the source give for CCN(C)S(=O)(=O)N1CCC(C(O)c2ccc(Cl)cc2)CC1 (stereo not given) here?
Its INHIBITION is 50.1%.

COc1ccc(CC(=O)N2CC[C@@H]3[C@H](CC2)N(C)CCS3(=O)=O)cc1 was tested. Which INHIBITION did it give?
The INHIBITION was 18.5%.

How did the INHIBITION turn out when COc1ccc(NC(=O)Nc2c(O)c3ccccc3oc2=O)cc1 was run?
Its INHIBITION is 33.6%.

With Cc1nc(CC(=O)N2CCC(c3nn(C)c4ncccc34)CC2)cs1 as the compound, how does the INHIBITION read?
Its INHIBITION is 26.8%.

CS(=O)(=O)N[C@H]1CN(C(=O)c2cscn2)[C@@H]2CCCO[C@H]12 was tested. Which INHIBITION did it give?
The INHIBITION was 60.2%.

For CN(Cc1nccn1C)C(CO)c1cccc(Br)c1 (stereo not given), which INHIBITION is on record?
The INHIBITION was 33.7%.

For CC1CN(CC(=O)NCc2cccs2)CCN1c1nccs1 (stereo not given), which INHIBITION is on record?
The INHIBITION was 36.1%.

For N#Cc1ccc(F)c(CN2CCc3sccc3C2)c1, which INHIBITION is on record?
Its INHIBITION is 41.6%.

CNCC(=O)N1CCCC1c1nc(C(C)C)no1 (stereo not given) was tested. Which INHIBITION did it give?
The INHIBITION was 6.33%.

Cc1cc(OCC(N)=O)ccc1NC(=O)C(C)Cc1ccccc1F (stereo not given) was tested. Which INHIBITION did it give?
The INHIBITION was 39.6%.

For Cc1cccc(Cn2c3c(ccc2=O)CCN(Cc2ccoc2)CC3)n1, which INHIBITION is on record?
The INHIBITION was 8.47%.

Cc1ccc(C)c2c(C)c(C(=O)NCCCn3cnnc3)[nH]c12 was tested. Which INHIBITION did it give?
Its INHIBITION is -56.7%.

With CC(C)CN(Cc1ccc(-n2cncn2)cc1)Cc1ccccn1 as the compound, how does the INHIBITION read?
The INHIBITION was 34.9%.

For CN1CCC(Cc2noc(-c3cccc4c3OCC4)n2)CC1, which INHIBITION is on record?
Its INHIBITION is 34.5%.

How did the INHIBITION turn out when COc1cccc(CCC(=O)N2CCC[C@@H](N)[C@@H]2c2ccccc2F)c1 was run?
Its INHIBITION is 14.4%.

How did the INHIBITION turn out when CC[C@@H](CO)Nc1nccc(-c2c[nH]c3cc(C(=O)OC)ccc23)n1 was run?
The INHIBITION was 69.3%.

With CN1CC(=O)N(c2cnn(C)c2)CC12CCN(CC1CC1)C2 (stereo not given) as the compound, how does the INHIBITION read?
The INHIBITION was 30.3%.

How did the INHIBITION turn out when CN(C)C(=O)CN1CCC2(C1)CN(CC1CCOC1)C2 (stereo not given) was run?
Its INHIBITION is 8.31%.

Which INHIBITION does the source give for CC(C)c1nc(CN(C)Cc2cnc(N3CCOCC3)nc2)no1 here?
Its INHIBITION is 74.7%.

Which INHIBITION does the source give for CN(Cc1ccc(Cl)c(F)c1)C(=O)CCc1ccncc1 here?
The INHIBITION was 56.5%.

For COCC1CN(C(=O)c2cccn2C)Cc2c1cnn2CC1CC1 (stereo not given), which INHIBITION is on record?
Its INHIBITION is 31.7%.

How did the INHIBITION turn out when Cc1ccnc(C(NC(=O)c2ccc(O)nc2C)C2CC2)n1 (stereo not given) was run?
Its INHIBITION is 2.65%.

For O=C(CN1CCCC1Cn1cncn1)NCCOc1cccc(F)c1 (stereo not given), which INHIBITION is on record?
Its INHIBITION is 20.1%.

Which INHIBITION does the source give for COc1ccc2[nH]c3c(c2c1)CN(c1cc(NCCO)nc(N)n1)CC3 here?
Its INHIBITION is 54.8%.

With COc1c(C2CC(=O)Nc3[nH]ncc32)cc2c(c1OC)OCO2 (stereo not given) as the compound, how does the INHIBITION read?
The INHIBITION was 7.38%.

For Cc1ncsc1CN1CCOC(C)(C(=O)N(C)C)C1 (stereo not given), which INHIBITION is on record?
The INHIBITION was 21.1%.

With Fc1ccccc1OCCN1CCCCC1Cn1cncn1 (stereo not given) as the compound, how does the INHIBITION read?
The INHIBITION was -29.1%.

With CCN1CCC2(CC1)CC(NC(=O)c1c[nH]cn1)c1ccccc1O2 (stereo not given) as the compound, how does the INHIBITION read?
Its INHIBITION is 44.8%.

With CCN(CC)C(=O)c1ccn(COc2ccc(F)cc2F)n1 as the compound, how does the INHIBITION read?
Its INHIBITION is -3.93%.

How did the INHIBITION turn out when Cc1nn(C)c2nc(N3CCCCC3c3nccs3)sc12 (stereo not given) was run?
The INHIBITION was 28.7%.

Which INHIBITION does the source give for O=C(O)[C@]12CCCN(Cc3ccncc3)C[C@H]1CN(c1ncccn1)C2 here?
Its INHIBITION is -20.1%.

For Cc1ccc(NC(=O)N(CCO)Cc2ccsc2)cc1, which INHIBITION is on record?
The INHIBITION was -71.5%.
